Measurements as given in PubChem BioAssay (EPA / NIEHS).
“And” between values parts separate entries of the source, which are not always exact repeats. Identical values can stand only once. Some structures have more than one record in an assay (separate samples or runs), and their calls can disagree. The source made the active and inactive calls. How the source made its calls: active means hit-call score of the fitted dose curve at least 0.9, where 1 is the maximum; inactive means score below 0.9.

Tests used:
[1] = target: Transcription factor E2F1 (Homo sapiens) (UniProt Q01094); experiment: ATG_E2F_CIS: Attagene CIS-FACTORIAL HepG2 Assay for human E2F Transcription Factor 1 (AID 2282935); conditions: HepG2 Attagene cis-reporter, E2F reporter RNA transcripts; actives raise or lower the signal
Chain of Transcription factor E2F1 (Homo sapiens) (Q01094 whole entry, looked up): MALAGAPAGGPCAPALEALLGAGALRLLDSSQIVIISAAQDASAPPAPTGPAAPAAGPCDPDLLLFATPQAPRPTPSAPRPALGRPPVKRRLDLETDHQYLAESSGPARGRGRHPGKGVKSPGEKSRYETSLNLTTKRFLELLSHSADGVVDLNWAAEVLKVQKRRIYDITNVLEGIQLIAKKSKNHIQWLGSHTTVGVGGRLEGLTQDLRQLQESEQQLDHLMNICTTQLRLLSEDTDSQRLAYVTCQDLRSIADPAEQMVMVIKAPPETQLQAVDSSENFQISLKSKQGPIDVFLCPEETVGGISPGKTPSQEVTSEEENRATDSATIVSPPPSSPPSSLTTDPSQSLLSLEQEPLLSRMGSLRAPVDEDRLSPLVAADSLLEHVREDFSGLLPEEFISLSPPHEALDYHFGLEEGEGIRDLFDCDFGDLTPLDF
Outline: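 Gain or loss of reporter transcript, fitted against DMSO, reflects E2F1-driven transcription. Transiently transfected HepG2 dosed 24 h before RNA isolation. Quantified by fluorescent RT-PCR products separated by capillary electrophoresis.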

[2] = ATG_E_Box_CIS: Attagene CIS-FACTORIAL HepG2 Assay for human Enhancer Box (E-box) (AID 2282936); conditions: HepG2 E-box cis-reporter transcription, actives raise or lower the signal
Outline: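 E-box-driven reporter transcripts measured in transiently transfected HepG2 after 24 h exposure: RNA reverse-transcribed, PCR-amplified, fluorescently labelled, digested and resolved by capillary electrophoresis. Gain or loss relative to DMSO.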

[3] = ATG_M_61_CIS: Attagene CIS-FACTORIAL HepG2 Assay for M61 Transcription Factor (Internal Marker) (AID 2282937); conditions: HepG2 Attagene CIS-FACTORIAL M61 internal marker reporter; actives raise or lower the signal
Outline: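 This endpoint serves as an internal background control within a multiplexed HepG2 cis-reporter panel. Cells are exposed for 24 h; reporter mRNA is amplified, fluorescently labelled and sized by capillary electrophoresis, with DMSO as negative control.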

[4] = ATG_EGR_CIS: Attagene CIS-FACTORIAL HepG2 Assay for human Early Growth Response 1 (EGR1) (AID 2282938); conditions: HepG2 Attagene CIS-FACTORIAL EGR reporter mRNA; actives raise or lower the signal
Outline: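 HepG2, transient MRTU transfection (cis promoters), 24 h compound. RNA → RT (oligo-dT) → PCR → 6-FAM labelling → HpaI cut → CE fluorescence. Bidirectional fit, DMSO baseline.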

[5] = ATG_M_19_CIS: Attagene CIS-FACTORIAL HepG2 Assay for M19 Transcription Factor (Internal Marker) (AID 2282939); conditions: HepG2 Attagene CIS-FACTORIAL M19 internal marker reporter; actives raise or lower the signal
Outline: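 Transfect HepG2 with MRTU reporter library → dose chemical, 24 h → isolate total RNA, reverse-transcribe with oligo(dT) → PCR, 6-FAM label, HpaI cut (2 h, 37 C) → capillary electrophoresis. Bidirectional fit vs DMSO.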

[6] = ATG_ERE_CIS: Attagene CIS-FACTORIAL HepG2 Assay for Estrogen Response Element (ERE) (AID 2282940); conditions: HepG2 ERE cis-reporter, Attagene RNA transcript; actives raise or lower the signal
Outline: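 Transient MRTU transfection of human HepG2; cis-element promoters; 24 h dosing; total RNA → RT (oligo dT) → PCR → 6-FAM primer extension → HpaI digest → CE fluorescence. Bidirectional fit, DMSO baseline.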

[7] = ATG_Ets_CIS: Attagene CIS-FACTORIAL HepG2 Assay for human Erythroblast Transformation Specific (ETS) (AID 2282941); conditions: HepG2 ETS cis-reporter transcription, actives raise or lower the signal
Outline: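 Cis-regulated reporter mRNA induction in HepG2 (transient transfection), 24 h exposure, RT-PCR plus capillary electrophoresis detection; DMSO serves as negative control and baseline.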

[8] = target: Hepatocyte nuclear factor 3-beta (Homo sapiens) (UniProt Q9Y261); experiment: ATG_FoxA2_CIS: Attagene CIS-FACTORIAL HepG2 Assay for human Forkhead box A2 (FOXA2) (AID 2282942); conditions: HepG2 cis-reporter transcription factor activity, 24 h; actives raise or lower the signal
Chain of Hepatocyte nuclear factor 3-beta (Homo sapiens) (Q9Y261 whole entry, looked up): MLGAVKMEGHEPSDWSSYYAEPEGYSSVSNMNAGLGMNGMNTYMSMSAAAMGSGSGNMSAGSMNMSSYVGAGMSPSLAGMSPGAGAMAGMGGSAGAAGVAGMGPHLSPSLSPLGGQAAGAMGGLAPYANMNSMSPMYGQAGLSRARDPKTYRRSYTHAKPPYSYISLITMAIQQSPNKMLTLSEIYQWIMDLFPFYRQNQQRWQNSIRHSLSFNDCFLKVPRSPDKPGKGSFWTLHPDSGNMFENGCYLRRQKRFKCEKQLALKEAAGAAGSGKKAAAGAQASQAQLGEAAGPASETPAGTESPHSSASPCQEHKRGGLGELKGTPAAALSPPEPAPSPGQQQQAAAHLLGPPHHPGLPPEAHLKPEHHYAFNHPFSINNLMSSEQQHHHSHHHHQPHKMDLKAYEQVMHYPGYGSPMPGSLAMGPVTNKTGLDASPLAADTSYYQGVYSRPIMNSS
Outline: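 Cells: HepG2, transient multiplex reporter transfection. Exposure 24 h. Detection: reporter-specific RT-PCR, fluorescent labelling, restriction digest, capillary electrophoresis. Analysis: bidirectional curve fit, DMSO as negative control.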

[9] = ATG_FoxO_CIS: Attagene CIS-FACTORIAL HepG2 Assay for human Forkhead box O (FoxO) (AID 2282943); conditions: HepG2 Attagene cis-reporter, FoxO element, mRNA; actives raise or lower the signal
Outline: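 Endogenous transcription factor activity read from multiplexed cis-promoter reporter transcripts in transiently transfected HepG2, 24 h after dosing. Reporter RNA measured via RT-PCR plus capillary electrophoresis of FAM-labeled products; gain or loss relative to DMSO.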

[10] = ATG_GATA_CIS: Attagene CIS-FACTORIAL HepG2 Assay for human GATA Binding Protein (AID 2282944); conditions: HepG2 GATA cis-element reporter, Attagene multiplex mRNA; actives raise or lower the signal
Outline: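 Transient MRTU transfection, HepG2, 24 h compound exposure. Total RNA → oligo(dT) RT → PCR → 6-FAM primer extension → HpaI cut → CE. Bidirectional fit vs DMSO.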

| SMILES | outcome [1] | outcome [2] | outcome [3] | outcome [4] | outcome [5] | AC50 [6] | outcome [6] | outcome [7] | outcome [8] | outcome [9] | outcome [10] | AC50 [1] | AC50 [10] | AC50 [4] | AC50 [2] | AC50 [7] | AC50 [8] |
| --- | --- | --- | --- | --- | --- | --- | --- | --- | --- | --- | --- | --- | --- | --- | --- | --- | --- |
| CN1CCC[C@H]1c1cccnc1 | inactive | inactive | inactive | inactive | inactive | 49.4 µM (active) | inactive | inactive | inactive | inactive | inactive |  |  |  |  |  |  |
| OCCC(F)(F)C(F)(F)C(F)(F)C(F)(F)C(F)(F)C(F)(F)F | inactive | inactive | inactive | inactive |  | 33.9 µM (active) and 9.4 µM (active) |  | inactive | inactive | inactive | inactive | 136 µM (active) | 125 µM (active) |  |  |  |  |
| CC[C@H](c1ccc(O)cc1)[C@@H](CC)c1ccc(O)cc1 | inactive | inactive | inactive | inactive |  | 1.02 nM (active) and 3.79 nM (active) and 1.01 nM (active) |  | inactive | inactive | inactive | inactive |  |  | 11.1 µM (active) |  |  |  |
| CCCCCCCCCCCCc1ccccc1S(=O)(=O)O | inactive | inactive | inactive | inactive | inactive |  | inactive | inactive | inactive | inactive | inactive |  |  |  |  |  |  |
| C[C@@H]1C[C@H]2[C@@H]3CCC4=CC(=O)C=C[C@]4(C)[C@@]3(F)[C@@H](O)C[C@]2(C)[C@@]1(O)C(=O)COP(=O)(O)O | inactive | inactive | inactive | inactive | inactive |  | inactive | inactive | inactive | inactive | inactive |  |  |  |  |  |  |
| OC1CCCCC1 | inactive | inactive | inactive | inactive | inactive | 100 µM (active) | inactive | inactive | inactive | inactive | inactive |  |  |  |  |  |  |
| Cc1cc(C)c(O)c(C)c1 | inactive | inactive | inactive | inactive | inactive |  | inactive | inactive | inactive | inactive | inactive |  |  |  |  |  |  |
| CCc1ccc(CCOc2ccc(CC3SC(=O)NC3=O)cc2)nc1 (configuration not stated) | inactive | inactive | inactive | inactive | inactive | 19.8 µM (active) and 41.4 µM (active) |  | inactive | inactive | inactive | inactive |  |  |  |  |  |  |
| c1ccc2cc3c(ccc4ccccc43)cc2c1 | inactive | inactive | inactive | inactive | inactive | 2.82 µM (active) [middle of 4 runs] |  | inactive | inactive | inactive | inactive |  |  | 2.26 µM (active) | 1.59 µM (active) and 4.58 µM (active) and 2.65 µM (active) |  |  |
| CCCCOCCO | inactive | inactive | inactive | inactive | inactive | 134 µM (active) |  | inactive | inactive | inactive | inactive |  |  |  |  |  |  |
| CCCOC(=O)c1ccc(O)cc1 | inactive | inactive | inactive | inactive |  | 6.06 µM (active) and 16 µM (active) |  | inactive | inactive | inactive | inactive |  |  | 157 µM (active) |  |  |  |
| OC1CCC(C2CCCCC2)CC1 (configuration not stated) | inactive | inactive | inactive | inactive | inactive | 27 µM (active) and 27.4 µM (active) and 27.5 µM (active) |  | inactive | inactive | inactive | inactive |  |  |  |  |  |  |
| CCCCCCCCC(=O)O | inactive | inactive | inactive | inactive | inactive |  | inactive | inactive | inactive | inactive | inactive |  |  |  |  |  |  |
| O=C(O)c1ccccc1C(c1ccc(O)cc1)c1ccc(O)cc1 | inactive | inactive | inactive | inactive | inactive | 62.7 µM (active) [middle of 4 runs] |  | inactive | inactive | inactive | inactive |  |  |  |  |  |  |
| NC(=O)N1C(=O)C(C(=O)c2cc(Cl)cs2)c2cc(F)c(Cl)cc21 (configuration not stated) | inactive | inactive | inactive | inactive | inactive |  | inactive | inactive | inactive | inactive | inactive |  |  |  |  |  |  |
| CCCCCCCCOC(=O)CCCCCCCCC(=O)OCCCCCCCC | inactive | inactive | inactive | inactive | inactive |  | inactive | inactive | inactive | inactive | inactive |  |  |  |  |  |  |
| CC#C[C@]1(O)CC[C@H]2[C@@H]3CCC4=CC(=O)CCC4=C3[C@@H](c3ccc(N(C)C)cc3)C[C@@]21C | inactive | inactive | inactive |  | inactive |  | inactive | inactive | inactive | inactive | inactive |  |  | 9.86 µM (active) [middle of 4 runs] |  | 8.92 µM (active) | 58.4 µM (active) |
